HBB splice mod: alters splicing of the hemoglobin beta chain | HBB splicing reporter cell assay, activation; EGFP reporter with mutant IVS2-654 intron; response scale: normalised to 500 nM splice-correcting PNA | Potency, µM (top dose mostly 46.1 µM), inactives show at the top dose activation, hits mostly activators | actives 0.06% (n = 65,000); further: potency means the concentration at half of the fitted maximal effect; 0% is about no effect
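Compounds were applied for 2 days to HeLa EGFP-654 cells, 500/well in Optimem with 2% FCS. The reporter's EGFP is disrupted by mis-splicing of beta-globin intron IVS2-654. Readout: summed well GFP fluorescence from 488 nm laser scanning; reference was 500 nM antisense […] 654 PNA.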
GFP derepression: derepresses silenced GFP locus in mouse C127i cells. mouse C127i GFP locus derepression, cytometry, 30 h. actives 0.09% (n = 68,000). Potency, µM (doses to about 46.1 µM), without a hit: top-dose GFP derepression (activation); further: % of control where 0% means no effect
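Locus derepression in mouse mammary C127i cells whose integrated CMV-GFP reporter is normally silent; GFP expression after 30 h compound treatment was quantified by counting fluorescent cells.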
Peg3 imprint: induces erasure of genomic imprints in mouse ES cells | mouse ES Peg3-LacZ reporter, beta-gal luminescence, 40 h | Potency, µM (titrated, usually from 60.7 µM), without a hit: at the top dose activity change, positive = activation, actives largely listed as activators | actives 0.02% (n = 110,000) | AID 1948; further: potency means the concentration at half of the fitted maximal effect
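Gelatin-coated wells received 300 freshly trypsinized female ES cells with a Peg3LacZ-Neo reporter on the maternal allele, then incubated 40 hours at 37C. BetaGlo was added for 5 minutes at room temperature before a single luminescence read.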
Ub-GFP proteasome: inhibits proteasome, raising ubiquitin-GFP reporter fluorescence. Potency, µM (titrated, usually from 45.9 µM), without a hit: at the top dose activation (GFP accumulation), usual class: activators. 67,000 tested, under 10 active. Ubiquitin-GFP reporter cells, proteasome inhibition, GFP fluorescence; response scale: untreated = 0%, 10 µM MG-132 = 100%; active means well fitted activation curve with a large enough effect, not every such curve was filed as active; inconclusive means small, poorly fitted or top-dose-only effect, or another doubt; inactive means no such curve, though single readings can be large or run the other way; further: potency means the concentration at half of the fitted maximal effect
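Proteasome block read as GFP accumulation: ubiquitin(G76V)-GFP U2OS cells exposed to compound (2.9 nM–46 uM) for 4 hr at 37 C. Normalization used untreated cells as 0% and 10 uM MG-132 as 100%; concentration-response curves fitted.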
ERK AVP inh: vasopressin-driven ERK pathway inhibition; HEK293-V1b, vasopressin-stimulated pERK AlphaScreen; Potency, µM (top dose mostly 57.5 µM), for the others: at the highest dose activity, negative = inhibition, hits mostly inhibitors; actives 0.99% (n = 72,000); further: potency means the concentration at half of the fitted maximal effect; on the % scale 0 is the no-effect control and ±100 the full control effect; nearly all actives have a fitted effect of over 55% in size
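Overnight-seeded V1b-HEK293 cells in 1% FBS got compound, then vasopressin (25 nM final, 5 min, 37C), then lysis buffer. AlphaScreen detection of phospho-ERK; activity normalized to basal and full-stimulation controls.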
An asterisk follows results filed as active; ? = inconclusive; . = no result shown; ! = not confirmed by another sample; [ ] = another dose, or the depositor's remark. The full list was thinned out, with hits kept by preference. Unless noted, the call rests on the fitted dose curve; in most records, active means well fitted curve in the direction sought with a large enough effect; inconclusive means small, poorly fitted or top-dose-only effect, or another doubt; inactive means no such curve, though single readings can be large; an effect the other way counts as inactive or inconclusive.

SMILES	HBB splice mod	GFP derepression	Peg3 imprint	Ub-GFP proteasome	ERK AVP inh
O=C(Nc1ccccc1-c1nc2ccccc2o1)c1ccc2c(c1)OCCO2	-1%	4%	-2%	-2%	3%
Nc1nc2c(s1)CCc1c-2cnn1-c1ccccc1	-1%	2%	-72%	-1%	25µM*
COc1cccc(NC(=O)Cn2cc(C(=O)c3ccc(F)cc3)c(=O)c3cc(OC)ccc32)c1	.	.	-13%[10.9 µM]	.	.
COc1ccc(CCNc2ncnc3c2oc2ccccc23)cc1OC	5%[0.369 µM]	0%	-21%	-3%	32µM*
Clc1ccccc1-c1cc(NCc2ccccc2)ncn1	-2%	6%[9.22 µM]	-14%	-3%	25µM*
CN(C)C(=O)c1ccc(-c2ccc3ncnc(NCc4ccccc4)c3c2)cc1	0%	2%[9.22 µM]	-4%	-2%	25µM*
COc1ccc(OC)c(CNC(=O)c2cccc(NC(=O)N3CCSc4ncccc43)c2)c1	.	.	10%[10.9 µM]	.	.
COC(=O)c1scc(-c2ccc(C)cc2)c1S(=O)(=O)Nc1c(C)cc(C)cc1C	.	.	-5%[10.9 µM]	.	.
Cc1ccc(-c2nc(CS(=O)CC(=O)NCc3ccccc3Cl)c(C)o2)cc1 (centres undefined)	.	.	-14%[10.9 µM]	.	.
CS(=O)(=O)Nc1cccc(-c2ccc3ncnc(NC4CC4)c3c2)c1	-1%	5%[9.22 µM]	-8%	1%	?
COc1cccc2cc(-c3nc(-c4ccc(C)cc4)c(C)s3)c(=O)oc12	.	.	6%[10.9 µM]	.	.
Cc1ccc(-c2nn(C)c(=O)c3ccccc23)cc1S(=O)(=O)NCCN1CCOCC1	0%	0%	6%	6%	25µM*
COc1cccc(-c2cc(NCc3ccc(OC)cc3OC)ncn2)c1	0%	6%[9.22 µM]	-29%	1%	-15%
CN(C)C(=O)c1ccc(-c2ccc3ncnc(NCc4cccnc4)c3c2)cc1	0%	0%[9.22 µM]	7%	-6%	?
COC(=O)c1[nH]c2ccc(C)cc2c1NC(=O)CN1CCN(c2ccccc2)CC1	2%[1.84 µM]	-2%	-17%	11%	13µM*
COc1ccccc1-c1ccc2ncnc(NCc3cnc(C)cn3)c2c1	0%	-3%[9.22 µM]	-22%	-2%	20µM*
CC(=O)[C@@]1(O)Cc2c(O)c3c(c(O)c2[C@H](O[C@H]2C[C@H](N)[C@H](O)[C@H](C)O2)C1)C(=O)c1ccccc1C3=O	13µM*	13µM*	.	-11%	?
Cc1ccc(-c2noc(CCC(=O)NC3CCCc4ccccc43)n2)cc1 (centres undefined)	-1%	-3%	-19%	0%	11%
COc1ccc2[nH]c(=O)c(CN(CC3CCCO3)C(=O)Nc3ccc(F)cc3)cc2c1 (centres undefined)	1%	-3%	-23%	6%	13µM*
Cc1ccccc1-c1ccc2ncnc(NCCN3CCOCC3)c2c1	-1%	?	-20%	-7%	25µM*
CCOC(=O)c1[nH]c(C)c(C(=O)N2CCN(c3ccc(F)cc3)CC2)c1C	1%	2%	-13%	?	3%
Cc1cc(C)cc(-n2c3nc4ccccc4nc3c3c(=O)n(Cc4ccco4)cnc32)c1	.	13µM*	.	.	.
Cc1cccc(CNc2ncnc3ccc(-c4cccc(NS(C)(=O)=O)c4)cc23)c1	-3%	-3%[9.22 µM]	-9%	-1%	25µM*
O=c1cc(-c2ccc(O)c(O)c2)oc2ccccc12	.	.	-49%	.	7.9µM*
c1ccc(C2=Nn3c(nnc3-c3n[nH]c4c3CCC4)SC2)cc1	1%[0.369 µM]	-2%	-8%	.	?
SMILES	HBB splice mod	GFP derepression	Peg3 imprint	Ub-GFP proteasome	ERK AVP inh
Cc1ccc(-n2nc(C)c3c2OC(N)=C(C#N)C3c2ccncc2)cc1 (centres undefined)	.	0%	.	2%	13%
C[n+]1cc2c3c(ccc2c2ccc4cc5c(cc4c21)OCO5)OCO3	0%[20.6 µM]	0%[20.6 µM]	-41%	4%[20.5 µM]	25µM*!
COc1ccc2c(c1)c(=O)oc1cc(OCC(=O)N3CCCC(C)C3)ccc12 (centres undefined)	2%	2%	-21%	-2%	32µM*
Clc1ccc2[nH]c3c(NCC4CCCO4)ncnc3c2c1 (centres undefined)	-2%[0.369 µM]	3%	-10%	-1%	25µM*
CCCC(=O)Nc1nc2ccc(NC(=O)c3ccc(Br)o3)cc2s1	-1%	-3%	-8%	-2%	20µM*
Nc1ccc(S(=O)(=O)Nc2ccc(Cl)nn2)cc1	-1%[20.6 µM]	4%[20.6 µM]	-14%	-8%[20.5 µM]	0%
COc1ccc(Cl)cc1NS(=O)(=O)c1ccc(S(=O)(=O)N2CCCC2)cc1	0%[57.5 µM]	-1%	-10%	-4%	25µM*
COc1cccc(Cn2c(=O)c(-c3cccs3)nc3cnc(Nc4cccc(OC)c4)nc32)c1	10µM*	0%[9.22 µM]	.	7%	42%
CCOC(=O)CNS(=O)(=O)c1cc(-c2nn(C)c(=O)c3ccccc23)ccc1C	.	7%[20.6 µM]	.	.	.
O=C(COC(=O)CCCc1c[nH]c2ccccc12)Nc1ccc2c(c1)OCO2	-2%	-1%	-2%	-6%	40µM*
COc1ccc2c(CNC3CCCCCC3)c(C(=O)O)n(Cc3ccccc3F)c2c1	.	.	-15%[10.9 µM]	.	.
Cc1cccc(NC(=O)Cn2cc(S(=O)(=O)N3CCCC3)c(S(=O)(=O)N3CCCC3)c2)c1C	.	.	-7%[10.9 µM]	.	.
O=C(Cc1ccccc1)Nc1nc(-c2cccs2)cs1	0%[57.5 µM]	1%	-17%	-1%	24%
CSc1nc2c(c(=O)n1-c1ccc(C)cc1)SCC2	4%	1%	-11%	14%	-14%
CCCSc1nnc(Cc2cc(=O)[nH]c(=O)[nH]2)n1-c1cc(C)ccc1C	5%[57.5 µM]	4%	10µM*	-3%	-15%
Cc1ccc(NC(=O)c2ccccc2C(=O)O)cc1C	5%[9.22 µM]	-2%[9.22 µM]	-5%[10.9 µM]	-5%[9.17 µM]	-12%[11.5 µM]
Cc1cc(-c2ccccc2)c2c3c(cn2n1)c(=O)n(C)c(=O)n3C	4%	-6%	-8%	3%	?
COc1cc2c(cc1OC)C(COc1ccc(F)cc1)N(C(=O)Cc1ccccc1)CC2 (centres undefined)	.	.	-10%[10.9 µM]	.	.
Cc1ccc(S(=O)(=O)N2CCN(S(=O)(=O)N3CCCCC3)CC2)cc1	1%	2%	12%	-2%	-1%
COc1ccc(-c2nc(C#N)c(NCCc3ccccc3)o2)cc1	0%	2%	3%	-1%	16µM*
N=c1oc2c3c4c(cc2cc1C(=O)Nc1ccccc1)CCCN4CCC3	3.2µM*	7%	0%	?	9%
Cc1cccnc1NCc1ccc(O)c2ncccc12	.	10µM*	-25%	2%	-10%
COC(=O)c1ccc(NC(=O)C2CCCN2S(=O)(=O)c2ccc(C)cc2)cc1 (centres undefined)	0%	0%	-10%	-5%	25µM*

Source: PubChem (National Center for Advancing Translational Sciences (NCATS))
